The text below walks through data of PubChem BioAssay.

Values without a mark were called inactive. This is one part of the list. Activity calls are given as the source filed them.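 How the source made its calls, unless noted: active means mean inhibition above 46.5%, the solvent-only control mean plus 3 SD; inactive means the rest.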

Assay [1] addresses Nuclear receptor coactivator 3 (Homo sapiens) (UniProt Q9Y6Q9). Description: SRC3 coactivator transcriptional activity inhibitors, confirmation, cell-based, luminescence, quadruplicate (AID 588792;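 active means mean inhibition over 43.08%, the solvent-only control mean plus 3 SD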;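 further: 0% = DMSO treated cells and 100% = gossypol at 36 µM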). The settings on record: HEK293 GAL4-SRC3 luciferase reporter, at 3.6 µM, stronger effect = higher value.
The test system of assay [2] is transactivating tegument protein VP16 (Human herpesvirus 1), Gal4-VP16 luciferase reporter. Description: VP16 transactivation inhibitors, counter-screen for SRC3 inhibitor project, cell-based, luminescence, high throughput (AID 588794; in the data active means inhibition above about 30%). The following applies: mammalian cells, VP16-driven luciferase reporter luminescence; at 3.6 µM; stronger effect = higher value. On the technique in general: Counterscreens check selectivity or assay interference.

The target in assay [3] is Nuclear receptor coactivator 1 (Homo sapiens) (UniProt Q15788). In words: SRC1 coactivator transcriptional activity inhibitors, confirmation, cell-based, luminescence, quadruplicate (AID 588820;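 active means mean inhibition above 46.68%, the untreated control wells mean plus 3 SD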;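 further: 0% = DMSO wells and 100% = gossypol 36 µM treated wells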). The following applies: HEK293 GAL4-SRC1 luciferase reporter, at 3.6 µM, stronger effect = higher value. (In general: In a reporter assay the amount or activity of a reporter protein is the signal.)
Chain of Nuclear receptor coactivator 1 (Homo sapiens) (Q15788 whole entry, looked up, the tested form may be a part): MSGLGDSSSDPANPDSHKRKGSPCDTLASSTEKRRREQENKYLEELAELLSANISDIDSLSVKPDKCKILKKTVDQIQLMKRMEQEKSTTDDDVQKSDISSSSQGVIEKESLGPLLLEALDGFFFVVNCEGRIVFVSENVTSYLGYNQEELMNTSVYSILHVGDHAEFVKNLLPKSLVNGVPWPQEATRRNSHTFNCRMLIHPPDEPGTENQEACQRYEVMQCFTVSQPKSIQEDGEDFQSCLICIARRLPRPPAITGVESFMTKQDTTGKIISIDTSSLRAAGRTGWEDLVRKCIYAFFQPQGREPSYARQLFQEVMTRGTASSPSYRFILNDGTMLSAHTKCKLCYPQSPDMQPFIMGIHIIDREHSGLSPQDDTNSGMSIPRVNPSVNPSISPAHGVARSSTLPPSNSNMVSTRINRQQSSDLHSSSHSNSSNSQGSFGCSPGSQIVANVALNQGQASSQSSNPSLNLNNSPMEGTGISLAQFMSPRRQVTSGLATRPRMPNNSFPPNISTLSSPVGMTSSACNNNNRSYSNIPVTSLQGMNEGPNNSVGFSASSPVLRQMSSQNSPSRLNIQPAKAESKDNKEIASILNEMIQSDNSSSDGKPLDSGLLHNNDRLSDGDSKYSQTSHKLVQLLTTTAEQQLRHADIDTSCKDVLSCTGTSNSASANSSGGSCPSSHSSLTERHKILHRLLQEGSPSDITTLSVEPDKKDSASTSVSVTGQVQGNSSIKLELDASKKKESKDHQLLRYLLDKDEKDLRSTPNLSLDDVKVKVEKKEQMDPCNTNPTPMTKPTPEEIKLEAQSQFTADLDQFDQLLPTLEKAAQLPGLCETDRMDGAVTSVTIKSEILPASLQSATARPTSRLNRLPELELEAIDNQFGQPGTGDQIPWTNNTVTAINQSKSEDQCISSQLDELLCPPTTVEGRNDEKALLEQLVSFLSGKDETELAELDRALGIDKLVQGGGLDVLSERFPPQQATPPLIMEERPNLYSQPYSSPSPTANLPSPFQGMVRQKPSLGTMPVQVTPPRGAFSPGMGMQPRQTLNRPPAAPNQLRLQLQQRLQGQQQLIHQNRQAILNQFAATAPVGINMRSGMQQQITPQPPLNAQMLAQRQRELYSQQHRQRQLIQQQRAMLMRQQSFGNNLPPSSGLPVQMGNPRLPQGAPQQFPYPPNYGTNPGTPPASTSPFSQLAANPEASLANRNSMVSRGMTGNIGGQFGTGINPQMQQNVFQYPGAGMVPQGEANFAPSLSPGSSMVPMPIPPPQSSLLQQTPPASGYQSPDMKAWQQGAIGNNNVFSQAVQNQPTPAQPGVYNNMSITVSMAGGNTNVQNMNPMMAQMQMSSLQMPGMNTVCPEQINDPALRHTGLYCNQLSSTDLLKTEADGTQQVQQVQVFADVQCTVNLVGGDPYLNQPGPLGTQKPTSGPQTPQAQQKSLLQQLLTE

Assay [4] in a line: VP16 transactivation inhibitors, counter-screen for SRC1 inhibitor project, cell-based, luminescence, high throughput (AID 588824; in the data active means inhibition above about 25%). The settings on record: cell-based VP16 transactivation luciferase luminescence; at 3.6 µM; stronger effect = higher value.
Assay [5] relates to transactivating tegument protein VP16 (Human herpesvirus 1). Description: VP16 transactivation reporter inhibitors, counter-screen for SRC2 inhibitor project, cell-based, luminescence, single concentration (AID 652007; in the data active means inhibition above about 36%). The settings on record: cell-based VP16 transactivation luciferase reporter, at 8.9 µM, stronger effect = higher value.
Assay [6] concerns the target Nuclear receptor coactivator 2 (Homo sapiens) (UniProt Q15596). Description: SRC2 coactivator transcriptional activity inhibitors, confirmation, cell-based, luminescence, HEK293, triplicate (AID 652008).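 Further: 0% = DMSO-treated cells and 100% = Gossypol at 36 µM.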 The following applies: HEK293 GAL4-SRC2 luciferase reporter, at 8.9 µM, stronger effect = higher value.
Assay [7] is described as follows: Gal4-VP16 luciferase reporter inhibitors, counter-screen for COUP-TFII antagonist project, cell-based, luminescence, HEK293 (AID 687007; in the data active means inhibition above about 13%). The following applies: at 8.5 µM, stronger effect = higher value.
Assay [8] concerns the target COUP transcription factor 2 (Homo sapiens) (UniProt P24468). Description: NR2F2 transcriptional activity inhibitors, confirmation, cell-based, luciferase reporter, HEK293, triplicate (AID 687008;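 active means mean inhibition over three repeats above a set limit taken from the earlier primary screen, cut at about 38% in these data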;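 further: 100% = cells given the luciferase reporter alone without the COUP-TF2 vector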). The settings on record: HEK293 NGFI-A luciferase reporter, luminescence; at 8.5 µM; stronger effect = higher value.

Chain of Nuclear receptor coactivator 2 (Homo sapiens) (Q15596 whole entry, looked up, the tested form may be a part): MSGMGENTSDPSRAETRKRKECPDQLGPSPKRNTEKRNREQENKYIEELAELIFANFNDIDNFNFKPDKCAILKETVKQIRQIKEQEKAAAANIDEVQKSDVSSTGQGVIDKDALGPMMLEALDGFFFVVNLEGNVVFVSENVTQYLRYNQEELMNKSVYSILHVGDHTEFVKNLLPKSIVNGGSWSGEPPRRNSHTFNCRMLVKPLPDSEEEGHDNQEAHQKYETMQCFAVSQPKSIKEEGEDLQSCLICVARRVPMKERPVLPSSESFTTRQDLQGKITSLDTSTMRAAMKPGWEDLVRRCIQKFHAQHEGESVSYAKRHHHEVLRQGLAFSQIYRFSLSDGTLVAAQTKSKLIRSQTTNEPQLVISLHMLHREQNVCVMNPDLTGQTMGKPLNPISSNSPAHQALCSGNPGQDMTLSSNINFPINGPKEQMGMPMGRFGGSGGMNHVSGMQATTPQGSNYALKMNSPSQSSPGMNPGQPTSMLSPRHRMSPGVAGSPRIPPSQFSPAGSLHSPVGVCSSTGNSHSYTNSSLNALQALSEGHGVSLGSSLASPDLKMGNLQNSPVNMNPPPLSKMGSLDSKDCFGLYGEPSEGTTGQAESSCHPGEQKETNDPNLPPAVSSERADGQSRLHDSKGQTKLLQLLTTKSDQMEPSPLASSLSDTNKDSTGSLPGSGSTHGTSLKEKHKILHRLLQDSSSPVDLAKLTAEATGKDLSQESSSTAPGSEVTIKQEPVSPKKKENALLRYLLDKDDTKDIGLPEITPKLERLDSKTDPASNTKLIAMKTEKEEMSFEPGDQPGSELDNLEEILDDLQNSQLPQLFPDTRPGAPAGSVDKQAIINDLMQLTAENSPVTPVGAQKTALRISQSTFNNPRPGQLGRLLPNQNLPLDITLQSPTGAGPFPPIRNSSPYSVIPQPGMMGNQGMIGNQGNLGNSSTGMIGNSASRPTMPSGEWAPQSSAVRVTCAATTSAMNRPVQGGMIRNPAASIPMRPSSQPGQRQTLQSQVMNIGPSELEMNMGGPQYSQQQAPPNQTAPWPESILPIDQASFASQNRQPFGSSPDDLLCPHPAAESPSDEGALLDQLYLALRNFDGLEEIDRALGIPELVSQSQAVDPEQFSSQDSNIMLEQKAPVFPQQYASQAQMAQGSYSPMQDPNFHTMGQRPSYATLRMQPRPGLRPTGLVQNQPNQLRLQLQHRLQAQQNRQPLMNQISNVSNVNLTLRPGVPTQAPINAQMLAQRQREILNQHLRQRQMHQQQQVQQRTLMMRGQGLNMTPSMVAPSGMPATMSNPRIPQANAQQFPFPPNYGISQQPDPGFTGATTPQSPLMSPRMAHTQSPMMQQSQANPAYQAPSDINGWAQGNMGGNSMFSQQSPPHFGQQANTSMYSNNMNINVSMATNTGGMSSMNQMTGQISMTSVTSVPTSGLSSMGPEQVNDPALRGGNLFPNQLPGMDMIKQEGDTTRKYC
Chain of Nuclear receptor coactivator 3 (Homo sapiens) (Q9Y6Q9 whole entry, looked up, the tested form may be a part): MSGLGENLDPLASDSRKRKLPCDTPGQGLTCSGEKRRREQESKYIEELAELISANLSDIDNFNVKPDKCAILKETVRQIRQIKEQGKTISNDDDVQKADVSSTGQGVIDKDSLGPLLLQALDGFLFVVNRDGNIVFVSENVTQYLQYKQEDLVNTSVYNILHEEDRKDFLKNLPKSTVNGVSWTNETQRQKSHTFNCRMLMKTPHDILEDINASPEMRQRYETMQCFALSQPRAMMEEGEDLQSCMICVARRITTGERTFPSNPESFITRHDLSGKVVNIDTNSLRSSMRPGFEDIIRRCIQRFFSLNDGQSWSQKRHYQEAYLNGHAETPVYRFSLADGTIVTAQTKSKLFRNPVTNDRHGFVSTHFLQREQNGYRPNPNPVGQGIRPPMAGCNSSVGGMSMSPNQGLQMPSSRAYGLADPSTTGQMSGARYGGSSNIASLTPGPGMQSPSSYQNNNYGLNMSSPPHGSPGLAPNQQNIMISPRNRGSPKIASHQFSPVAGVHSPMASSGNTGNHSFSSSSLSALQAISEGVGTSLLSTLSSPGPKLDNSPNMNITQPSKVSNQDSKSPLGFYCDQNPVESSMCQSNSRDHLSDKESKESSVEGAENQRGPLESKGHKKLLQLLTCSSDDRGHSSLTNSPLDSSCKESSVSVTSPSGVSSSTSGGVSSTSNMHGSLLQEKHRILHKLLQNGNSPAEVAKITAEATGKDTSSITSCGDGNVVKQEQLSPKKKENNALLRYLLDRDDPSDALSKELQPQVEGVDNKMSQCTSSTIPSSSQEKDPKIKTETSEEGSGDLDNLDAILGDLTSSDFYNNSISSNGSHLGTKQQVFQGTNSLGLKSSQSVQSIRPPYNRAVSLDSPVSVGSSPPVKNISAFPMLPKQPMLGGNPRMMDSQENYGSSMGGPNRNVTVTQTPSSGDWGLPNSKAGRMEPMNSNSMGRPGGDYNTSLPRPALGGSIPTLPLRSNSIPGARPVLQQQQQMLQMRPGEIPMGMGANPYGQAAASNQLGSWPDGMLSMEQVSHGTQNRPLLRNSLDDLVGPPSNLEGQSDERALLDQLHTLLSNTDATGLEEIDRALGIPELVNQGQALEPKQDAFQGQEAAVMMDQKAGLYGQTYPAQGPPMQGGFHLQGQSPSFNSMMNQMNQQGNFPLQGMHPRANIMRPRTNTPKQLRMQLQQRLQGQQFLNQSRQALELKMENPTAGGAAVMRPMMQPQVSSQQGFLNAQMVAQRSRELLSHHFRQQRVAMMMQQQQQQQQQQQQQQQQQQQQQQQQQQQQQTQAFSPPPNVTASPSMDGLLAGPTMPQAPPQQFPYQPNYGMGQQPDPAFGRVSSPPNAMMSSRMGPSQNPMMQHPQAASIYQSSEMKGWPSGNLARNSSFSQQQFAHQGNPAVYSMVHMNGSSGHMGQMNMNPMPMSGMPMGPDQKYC
Chain of COUP transcription factor 2 (Homo sapiens) (P24468 whole entry, looked up): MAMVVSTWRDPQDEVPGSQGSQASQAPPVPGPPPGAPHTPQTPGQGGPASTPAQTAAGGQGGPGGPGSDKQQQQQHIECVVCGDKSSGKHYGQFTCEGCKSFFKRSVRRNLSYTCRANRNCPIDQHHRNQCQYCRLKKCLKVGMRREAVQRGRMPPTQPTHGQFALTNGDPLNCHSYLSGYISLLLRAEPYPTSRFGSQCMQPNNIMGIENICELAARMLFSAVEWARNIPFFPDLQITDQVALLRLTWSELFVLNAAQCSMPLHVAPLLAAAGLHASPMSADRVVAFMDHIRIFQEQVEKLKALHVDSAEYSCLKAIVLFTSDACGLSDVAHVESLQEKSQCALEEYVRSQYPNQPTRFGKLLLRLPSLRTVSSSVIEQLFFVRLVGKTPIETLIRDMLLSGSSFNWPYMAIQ

With `OCCCNc1ncnc2scc(-c3ccc(Cl)cc3)c12`, the inhibition (as a rule, the change of the read-out against control, counted positive when it falls) in assay [1] is 62.6% (active); in assay [2], 47.1% (active); in assay [3], 62.6% (active); in assay [4] it was 39.2% (active); in assay [5], 5.28%; in assay [6], 46.5% (active).

Consider `COc1ccc(Cc2nnc(N/N=C/c3ccccc3O)[nH]c2=O)cc1OC`, for which the inhibition in assay [1] was 84.5% (active); in assay [2], 77% (active); in assay [3], 76.7% (active); in assay [4] it was 82.6% (active); in assay [5] it was 21.2%; in assay [6] it was 38.8%.

For `O=S(=O)(Nc1cc(Sc2ncn[nH]2)c(O)c2ccccc12)c1ccccc1`, the inhibition was 12.9% in assay [1]; 13.9% in assay [2]; -20.2% in assay [3]; 4.9% in assay [4]; 16.2% in assay [5]; 12.2% in assay [6].

In the case of `C(=N\Nc1ccc2ccccc2n1)/c1ccc2c(c1)OCCO2`, the inhibition is 34.6% in assay [1]; 24.2% in assay [2]; -49.9% in assay [3]; -11.3% in assay [4]; 44.3% (active) in assay [5]; 83.2% (active) in assay [6].

With `CC(/C=C1\SC(=O)N(CCCC(=O)O)C1=O)=C\c1ccccc1`, the inhibition is 79% (active) in assay [1]; 73.6% (active) in assay [2]; 71.9% (active) in assay [3]; 69.2% (active) in assay [4]; 90.3% (active) in assay [5]; 95.4% (active) in assay [6].

On to `c1ccc(CCc2nn3c(-c4ccncc4)nnc3s2)cc1`, for which the inhibition in assay [1] is 68.4% (active); in assay [2], 47.2% (active); in assay [3], 57.3% (active); in assay [4], 41.1% (active); in assay [5], 1.28%; in assay [6], 50.8% (active).

In the case of `O=C(NC1CCCCC1)C(c1cccnc1)N(C(=O)CCl)c1cccc(Cl)c1` (configuration not stated), the inhibition in assay [1] was 61.6% (active); in assay [2] it was 26.8%; in assay [3] it was 33.4%; in assay [4] it was 17.5%; in assay [5] it was 39.6% (active); in assay [6], 56.3% (active).

For `O=C(CCl)NC(Cc1ccccc1)c1ccccc1` (configuration not stated), the inhibition was 52.5% (active) in assay [1]; 14.2% in assay [2]; 24.6% in assay [3]; 6.41% in assay [4]; 32.8% in assay [5]; 47.5% (active) in assay [6].

In the case of `Cc1nc2sc(C(N)=O)c(N)c2c2c1CCCC2`, the inhibition in assay [1] was 79.4% (active); in assay [2], 47.5% (active); in assay [3], 69% (active); in assay [4] it was 51% (active); in assay [5], 6.77%; in assay [6], 61.5% (active).

In the case of `Cc1nnc(SCC(=O)N2CCC(c3noc4ccc(F)cc34)CC2)s1`, the inhibition in assay [1] was 85.1% (active); in assay [2], 48.4% (active); in assay [3], 69.4% (active); in assay [4], 45.1% (active); in assay [5] it was 6.59%; in assay [6], 44.8%.

With `C=CCn1c(C)cc(C2=NNC(=NC(C)(C)C)SC2)c1C`, the inhibition in assay [1] is 28.8%; in assay [2], 33.7% (active); in assay [3] it was -25.9%; in assay [4] it was -16.9%; in assay [5] it was 17.8%; in assay [6], 63% (active).

`Clc1ccccc1C1=Nn2c(nnc2-c2ccncc2)SC1`: the inhibition in assay [1] is 78.3% (active); in assay [2], 52.6% (active); in assay [3], 73.9% (active); in assay [4], 55.2% (active); in assay [5], 7.16%; in assay [6], 46%.

As for `NC(=O)c1sc2nc3c(c(-c4ccccc4)c2c1N)CCC3`, the inhibition in assay [1] was 77.1% (active); in assay [2], 54.8% (active); in assay [3] it was 72.8% (active); in assay [4], 49.3% (active); in assay [5], 12.9%; in assay [6], 51% (active). Besides, the figures for the inhibition in assay [7] and in assay [8] were 18.6% (active) and 31.9%, respectively.

Take `CC(=O)c1cccc(-c2csc3ncnc(Sc4nnnn4C)c23)c1`: the inhibition was 33% in assay [1]; 20.4% in assay [2]; 6.55% in assay [3]; 30.8% (active) in assay [4]; 24% in assay [5]; 15.9% in assay [6].

On to `O=C(/C=C/c1ccccc1)CC(O)(c1ccccc1)C(F)(F)F` (configuration not stated), for which the inhibition in assay [1] is 38.5%; in assay [2], 31% (active); in assay [3] it was 12.9%; in assay [4], 45.9% (active); in assay [5] it was 21.8%; in assay [6], 32.7%.

For `Cc1ccc(S(=O)(=O)c2ccc([N+](=O)[O-])cn2)cc1`, the inhibition in assay [1] is 25.7%; in assay [2], -18.7%; in assay [3], -25.7%; in assay [4], -32.7%; in assay [5], 13%; in assay [6] it was 23.4%.

Regarding `C=Cc1ccc(CC2(C)C(=O)Nc3ccc(-c4cccnc4)cc32)cc1` (configuration not stated), the inhibition is 45.2% (active) in assay [1]; 38% (active) in assay [2]; 53.8% (active) in assay [3]; 31.1% (active) in assay [4]; 2.06% in assay [5]; 35% in assay [6].

For the compound `c1cc(-c2nnc3sc(C4CCCCC4)nn23)ccn1`, the inhibition was 62.6% (active) in assay [1]; 37.2% (active) in assay [2]; 58.2% (active) in assay [3]; 51% (active) in assay [4]; 0.17% in assay [5]; 35.7% in assay [6].

As for `COc1ccc(/C=C/C(=O)Nc2ccccc2C(=O)O)cc1OC`, the inhibition is -1.26% in assay [1]; -3.34% in assay [2]; -73.2% in assay [3]; -29.6% in assay [4]; 26.9% in assay [5]; 37.8% in assay [6].

Take `O=C(Nc1cccc(C(F)(F)F)c1)Nc1nnc([C@@H]2C[C@H](O)[C@@H](CO)O2)s1`: the inhibition is 49% (active) in assay [1]; 21.6% in assay [2]; 29.3% in assay [3]; 20.7% in assay [4]; 1.58% in assay [5]; 29.1% in assay [6].
